# Active and inactive are the calls of the source.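 The calls were made as follows: active = valid curve fit with half-effect dose at most 10 µM and total binding change across doses of 30 points or more; inactive = the rest.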
# Assay: small GTPase nucleotide-binding inhibition, multiplex panel – biochemical, round 1 SAR, Mg buffer, multiplex flow cytometry, selectivity assay for Cdc42 probe extension project, SAR follow-up (AID 588477)
# Conditions: GST-GTPase beads, Bodipy-GTP binding, Rac constitutively active; series mostly up to 100 µM; percent response (remaining binding): at the top concentration
Structure (SMILES),outcome,percent response (remaining binding)
O=C(C#Cc1ccccc1)c1cccc([N+](=O)[O-])c1,inactive,
COc1ccc(C2CC(c3ccccc3)=NN2c2ccc(S(N)(=O)=O)cc2)cc1 (stereo not drawn),,87.9% (inactive)
NS(=O)(=O)c1ccc(N2N=C(c3ccccc3)CC2c2ccccc2)cc1 (stereo not drawn),,89.5% (inactive)
